NPC1 prom act: activators of NPC1 promoter. 2.4% of 320,000 active. Huh7 NPC1 promoter luciferase reporter, 24 h. Potency, µM (series often up to 9.22 µM), for the others: top-dose activation, hits mostly activators. AID 485313; also: % of control where 0% means no effect; nearly all actives have a fitted effect of over 60% in size
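Luciferase expression driven by the NPC1 promoter was measured in stably transfected Huh7 cells after a 24 h compound incubation, using a luciferase reagent and a luminescence read.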
Rab9 prom act: Rab9 promoter activation | 2.8% of 320,000 active | Potency, µM (titrated, usually from 9.22 µM), for the others: top-dose activation, negative = inhibition, usual class: activators | AID 485297 | Huh7 Rab9 promoter-luciferase reporter, luminescence, 24 h; also: % of control where 0% means no effect; nearly all actives have a fitted effect of over 60% in size
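Luminescence read-out: Huh7 cells stably expressing Rab9-luciferase, treated 24 h with compound at 37 °C, then lysed with luciferase reagent for 10 min at ambient before reading.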
ELG1 genotoxic: induces genotoxicity in HEK293T cells with luciferase-tagged ELG1; HEK293T ELG1-luciferase reporter, luminescence, 16 h; Potency, µM (highest dose often 46 µM), for the others: at the highest dose activity change, positive = activation, actives largely listed as activators; 1.3% of 330,000 active; AID 504466; also: % of control where 0% means no effect; nearly all actives have a fitted effect of over 60% in size
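After overnight (16 hr) compound treatment at 37 °C, ELG1-luciferase HEK293T cells were lysed with ONE-Glo; luminescence quantified 30 min later at room temperature.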
Luc counter: counter-screen: inhibitors of Kinase-Glo firefly luciferase; Kinase-Glo luciferase, ATP luminescence, 8 min; Potency, µM (top dose mostly 38.3 µM), inactives show top-dose activity change, negative = inhibition, most hits filed as inhibitors; Q27757; AID 1379; 0.28% of 200,000 active; also: % is scaled to controls: 0 for no effect and ±100 for the full control effect; nearly all actives have a fitted effect of over 60% in size
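Luminescence was the read-out, taken after 8-minute incubation at ambient temperature. Luciferase turned over luciferin with 10 uM ATP in imidazole pH 7.2 buffer containing KCl, MgCl2, Tween 20 and BSA.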
FLuc modulator: counter-screen for miR-21 project: firefly luciferase inhibitors or activators. AID 588342. purified FLuc, Km substrates, luminescence inhibition. Potency, µM (titrated, usually from 57.5 µM), for the others: top-dose activity change, negative = inhibition, hits mostly inhibitors. 6.9% of 360,000 active;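 also: plate controls were vehicle for no effect and reference inhibitor for full effect; nearly all actives have a fitted effect of over 55% in size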
Target sequence (P08659 whole entry, looked up): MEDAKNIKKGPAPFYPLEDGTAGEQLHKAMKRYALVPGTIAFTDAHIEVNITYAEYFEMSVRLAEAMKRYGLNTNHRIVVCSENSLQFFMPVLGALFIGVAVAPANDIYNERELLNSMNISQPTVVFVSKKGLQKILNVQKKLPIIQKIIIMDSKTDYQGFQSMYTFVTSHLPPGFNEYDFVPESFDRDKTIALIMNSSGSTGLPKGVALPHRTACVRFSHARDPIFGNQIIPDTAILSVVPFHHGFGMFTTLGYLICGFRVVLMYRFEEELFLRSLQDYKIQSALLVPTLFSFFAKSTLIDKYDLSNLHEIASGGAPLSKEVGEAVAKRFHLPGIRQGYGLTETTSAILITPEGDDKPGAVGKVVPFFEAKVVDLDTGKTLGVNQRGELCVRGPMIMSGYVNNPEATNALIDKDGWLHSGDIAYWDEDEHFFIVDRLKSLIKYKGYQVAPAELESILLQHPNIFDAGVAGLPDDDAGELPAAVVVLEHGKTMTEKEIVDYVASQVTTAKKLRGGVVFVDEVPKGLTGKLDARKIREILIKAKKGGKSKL
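Biochemical qHTS of compounds, final roughly 60 µM downward over six points, against 10 nM purified firefly luciferase using Km concentrations of substrates (10 uM D-luciferin, 10 uM ATP) in Tris acetate pH 7.5 buffer; luminescence output.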
SMN2 splice enh: increases expression of the SMN2 splice variant. HEK293 SMN2-luciferase splicing reporter, luminescence, 30-36 h. Potency, µM (highest dose often 46.1 µM), for inactives: at the highest dose activity change, positive = activation, usual class: activators. 2.8% of 210,000 active. AID 1458; also: % of control where 0% means no effect; nearly all actives have a fitted effect of over 55% in size
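HEK293 cells carry an SMN2 […]–luciferase reporter in which exon 7 inclusion puts luciferase in frame. Cells were plated 10-12 h before compound addition, then incubated 30-36 h at 37C. ONE-Glo luminescence was read; sodium butyrate at 4.5 mM final served as control.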
An asterisk follows results filed as active; ? = inconclusive; / = no result shown. A selection: hits, their analogues and other compounds. The true share with any hit is near 7.4%. Calls follow the shape of the dose curve; as a rule, active = well fitted curve in the direction sought with a large enough effect; inconclusive = small, poorly fitted or top-dose-only effect, or another doubt; inactive = no such curve, though single readings can be large; an effect the other way counts as inactive or inconclusive. Potency is read from the fitted curve at half-maximal effect.

SMILES | NPC1 prom act | Rab9 prom act | ELG1 genotoxic | Luc counter | FLuc modulator | SMN2 splice enh
Fc1ccccc1CSCc1nc2ccccc2[nH]1 | 3.98µM* | 2.82µM* | ? | -0.9% | 16.9µM* | 10µM*
CC(C)(C)c1nnc(NC(=S)Nc2ccccc2)s1 | 3.55µM* | 3.16µM* | ? | 4.4% | 9.53µM* | 12.6µM*
O=[N+]([O-])c1cccc(C(=NCc2ccccc2)NO)c1 | -1.0% | 2.3% | 6.9% | / | -0.7% | /
O=C(CSc1nc2ccc([N+](=O)[O-])cc2[nH]1)NCCc1ccccc1 | 1.1% | -3.6% | -8.4% | -2.6% | 2.1% | -12.2%
Cc1ccc(C(=O)COC(=O)c2cc(-c3cccs3)nc3ccccc23)cc1 | / | / | / | / | 2.39µM* | -1.8%
O=C(c1ccc2oc(CCCc3ccccc3)nc2c1)N1CCCC(CCCO)C1 (stereo not given) | 5.9% | 18.0% | 2.4% | / | -14.1% | /
Cc1ccc(Nc2nc(-c3ccccc3)cs2)nc1 | 0.447µM* | 0.562µM* | 0.326µM* | / | 0.379µM* | /
Cc1cccc(-n2cc(CN3CCN(c4ccccn4)CC3)c(-c3cccc(F)c3)n2)c1 | -0.9% | -4.3% | -4.1% | 6.9% | ? | /
Cc1cc(C(F)(F)F)nn1-c1nc(-c2ccccc2)cc(C(F)(F)F)n1 | / | / | / | / | -8.1% | -15.7%
COc1cc(C)c(NC(=O)c2cc(C3CC3)nc3c2cnn3C(C)C)cc1OC | -3.9% | 1.2% | -3.2% | / | -0.9% | /
Cc1ccn2c(C(=O)CSc3ccccc3)c(C)nc2c1 | 15.9% | 15.0% | 7.3% | 0.3% | ? | 25.1µM*
CC(=O)N(C1=C(Cl)C(=O)c2ccccc2C1=O)C1CCCCC1 | -31.7% | -46.9% | 1.5% | / | ? | /
COc1cc(OC)cc(C(=O)N[C@H](C(=O)OCC(=O)N2CCc3ccccc32)C(C)C)c1 | -2.1% | -5.6% | 3.6% | -2.7% | 15.1µM* | -4.2%
O=C(O)c1cc2c(ccc3ccccc32)o1 | 1.1% | 5.2% | 1.9% | 3.0% | 16.9µM* | /
O=C(CCn1cnnn1)N1CCCC(Nc2ccc(F)cc2)C1 (stereo not given) | -4.5% | 3.4% | 4.2% | / | -1.8% | /
Cc1noc(C)c1CSCC(=O)Nc1nc2ccc(F)cc2s1 | 15.5% | 1.4% | -0.8% | / | ? | /
COc1ccc(C(=O)COC(=O)c2cc(-c3cccs3)nc3ccccc23)cc1 | / | / | / | / | 2.69µM* | -9.3%
CCCCn1c(N)c(N(CCC(C)C)C(=O)CSc2nnc(Nc3ccccc3)s2)c(=O)[nH]c1=O | -0.2% | 1.5% | 7.0% | -3.3% | 23.9µM* | 11.6%
CC(=O)c1c(C)[nH]c(C(=O)OCc2csc(CC(=O)Nc3ccccc3C)n2)c1C | / | / | -1.9% | / | / | /
COc1cc(/C=C2\SC(=S)N(CC(=O)O)C2=O)ccc1OC(=O)c1ccco1 | ? | -0.2% | 1.5% | / | 7.57µM* | /
Cc1ncsc1CCOC(=O)c1ccc(Cl)cc1 | -0.6% | 0.2% | 5.8% | -2.0% | ? | 6.5%
COc1ccc(-c2coc3ccc(OC4OC(COC(C)=O)C(OC(C)=O)C(OC(C)=O)C4OC(C)=O)cc3c2=O)cc1 (stereo not given) | / | / | / | 1.7% | / | /
O=C(Cc1ccccc1[N+](=O)[O-])NCc1ccccc1Cl | 3.55µM* | 2.82µM* | ? | -8.5% | 7.57µM* | ?
CCC1Oc2ccc(C)cc2N(CC(=O)NCC2CCCO2)C1=O (stereo not given) | -8.4% | -2.2% | -12.2% | / | -1.3% | /
CC(=O)c1ccc(OCc2cc(C(=O)N3CCCCC3c3cccnc3)no2)cc1 (stereo not given) | ? | ? | ? | / | 26.9µM* | /
SMILES | NPC1 prom act | Rab9 prom act | ELG1 genotoxic | Luc counter | FLuc modulator | SMN2 splice enh
CCN(Cc1ccncc1)C(=O)c1cc(COc2ccc(OC)cc2Cl)on1 | 3.16µM* | 2.82µM* | ? | / | 21.3µM* | /
O=C(NCCNC(=O)c1cc(Cl)ccc1Cl)c1ccco1 | -5.4% | -0.4% | -4.6% | / | 0.6% | /
O=C(c1ccc(Cl)s1)N1CCc2ccccc21 | ? | 2.51µM* | 6.51µM* | -26.2% | 3.79µM* | 22.4µM*
Cc1ccc(-n2cccc2/C=C2/C(=N)N3C(=NC2=O)SN=C3S(C)(=O)=O)cc1Cl | -4.0% | 2.7% | 4.7% | 1.8% | -3.6% | 11.9%
Cc1cc(C)c(NC(=O)CN(C)C(=O)CNC(=O)c2cccs2)c(C)c1 | 0.0% | -0.9% | -0.9% | / | 4.7% | /
Cc1ccc(/C=N/NC(=O)Nc2ccccc2)o1 | 2.51µM* | 3.16µM* | ? | 2.1% | 10.7µM* | 11.2µM*
